This is an account of results in PubChem BioAssay AID1822 (The Scripps Research Institute Molecular Screening Center, 2009).

Hit rate of the full screen: of about 290,000 compounds, about 3,500 (1.2%) were called active.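 The calls were made as follows: active = inhibition above the campaign mean inhibition over all tested compounds plus 3 SD (cut at about 28% in these data); inactive = the rest.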 For the sample, actives were picked, then their nearest neighbours and some compounds at random.

This experiment concerns M18 aspartyl aminopeptidase (Plasmodium falciparum 3D7). The experiment can be described thus: PfM18AAP inhibitors, malaria aminopeptidase, primary screen, biochemical, QFRET, recombinant enzyme (AID 1822).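 Also: 0% = plate median of test compound wells and 100% = 2 mM ZnCl2.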 Particulars: H-Glu-NHMec fluorogenic cleavage, at 7.35 µM, stronger effect = higher value.
Consider `O=C(CN1CCN(c2ccc(O)cc2)CC1)Nc1cc(S(=O)(=O)N2CCOCC2)ccc1Cl`, for which the inhibition is 30.2% (active).
Next, `Cc1nn(CC(=O)NC2CCCCC2)c(=O)c2cccn12`: -6.41% (inactive).
As for `Nc1ccccc1SC(C[N+](=O)[O-])c1ccccc1` (stereo unspecified), the inhibition was 14.1% (inactive).
For `CC1(C)CC(=O)C/C(=N\NC(=O)c2cccs2)C1`, the inhibition is 38.3% (active).
Consider `Cc1nn(-c2ccccc2)c(C)c1NC(=O)COc1ccc(Cl)cc1Cl`, for which the inhibition was -6.26% (inactive).
In the case of `Cc1ccc(OCC(=O)Nc2ccc(C(=O)O)cc2NC(=O)COc2ccc(C)c(C)c2)cc1C` it was 0.26% (inactive).
In the case of `COc1ccc(N2CCN(C(=S)Nc3ccc(S(N)(=O)=O)cc3)CC2)cc1` it was 46.7% (active); in that of `C=CCc1c(C)nc2cc(-c3ccccc3)[nH]n2c1=O`, -0.1% (inactive).
Next, `NC(=O)N/N=C\c1cccs1`: 1.75% (inactive); `O=C(CCN1c2ccccc2Sc2ccccc21)Nc1ccccc1`: 6.09% (inactive).
As for `CNC(=S)NNC(=O)c1ccc(N(C)C)cc1`, the inhibition was 37.4% (active).
Next, `O=C(Cc1ccccc1)Nc1c(C(=O)N2CCCCCC2)cnn1-c1ccccc1`: 5.1% (inactive); `O=C(Cc1ccccc1)NC(=S)Nc1ccc(N2CCCCC2)cc1`: -3.44% (inactive).
In the case of `Cc1ccc(C)c(NC(=O)CSc2nc3c(oc4ccccc43)c(=O)n2-c2ccccc2)c1` it was 2.4% (inactive).
Next, `COc1cccc(NC(=O)Nc2nnc(N3CCCCC3C)s2)c1` (stereo unspecified): 0.21% (inactive).
Take `CCOc1ccc(/C=N\NC(=O)c2c(C)nc3cc(C)ccn23)cc1`: the inhibition was -0.74% (inactive).
Next, `COc1ccc(C(=O)N2CCCN(C)CC2)c(OC)c1`: -1.62% (inactive); `COCCCNC(=O)CN1C(=O)CSc2ccc(S(=O)(=O)N3CCOCC3)cc21`: 6.04% (inactive); `CSc1nccc(NC(=O)c2ccc(C(C)(C)C)cc2)n1`: -0.09% (inactive).
In the case of `CCN(CC)c1ccc(NC(=O)CCc2nnc3ccc(N4CCCCC4)nn23)c(C)c1` it was 34.1% (active); in that of `Cc1cccc(OCC(=O)NC2CC(C)(C)NC(C)(C)C2)c1`, 7.98% (inactive).
`O=C(CSC(=S)N1CCOCC1)c1cc(Br)cc(Br)c1O`: the inhibition is 44.3% (active).
On to `O=C(c1ccc(Cl)c(S(=O)(=O)N2CCCCC2)c1)N1CCCCCC1`, for which the inhibition was -4.84% (inactive).
Consider `Oc1cccc(/C=N/Nc2ccc(Cl)nn2)c1O`, for which the inhibition was 60.9% (active).
In the case of `Cc1ccc(C(=O)Cn2cc([N+](=O)[O-])nc2C)cc1` it was 1.83% (inactive); in that of `COc1ccc(N2CCN(c3ccc([N+](=O)[O-])cc3Cl)CC2)cc1`, -8.52% (inactive); in that of `Cc1[nH]c(C)c(S(=O)(=O)N2CCN(c3cccc(C(F)(F)F)c3)CC2)c1C(=O)N1CCCCC1`, 3.83% (inactive).
Next, `O=C(Nc1cccc(Cl)c1)C1CCCN(c2cnccn2)C1` (stereo unspecified): -0.72% (inactive); `c1ccc(-c2ccc3c(c2)NC(C2Nc4cc(-c5ccccc5)ccc4O2)O3)cc1` (stereo unspecified): 42.1% (active).
With `N#Cc1c(-c2ccccc2)nc(SCc2cccc(C(F)(F)F)c2)[nH]c1=O`, the inhibition is 0.63% (inactive).
Next, `C=CCn1c(Cn2nnc3ccccc32)nnc1SCC(=O)N/N=C/c1cc(Br)cc(OC)c1O`: 28.3% (active); `COc1cccc2cc(-c3cc(=O)oc4cc(C)c(O)cc34)oc12`: 41.3% (active).
Next, `CCn1c(CSCc2c(Cl)cccc2Cl)n[nH]c1=S`: 14.7% (inactive); `CCOC(=O)c1c(C)[nH]c(C)c1S(=O)(=O)NCCCc1ccco1`: -16.1% (inactive); `O=C(O)CC(CC(=O)N1CCOCC1)c1ccccc1` (stereo unspecified): -1.93% (inactive).
Next, `COc1cc(CN2CCCN(C)CC2)c([N+](=O)[O-])cc1OC`: 13.4% (inactive); `CC(=O)c1ccc(-c2ccc(Cn3c(C)nc4cc(N)c(C)nc43)cc2)cc1`: -5.95% (inactive); `Cc1cc2ccccc2n1CCC(=O)O`: 10.5% (inactive).
Regarding `COc1ccc(-c2nonc2NC(=O)c2oc3ccc(F)cc3c2C)cc1OC`, the inhibition is 2.64% (inactive).
As to `CCC(C)NC(=O)C1c2ccccc2Oc2ccccc21` (stereo unspecified), the inhibition is -7.47% (inactive).
Next, `COc1ccc(C(=O)CSc2nnc(COc3ccccc3)n2Cc2ccco2)cc1`: -6.68% (inactive); `CCCN1C2CCCC1CC(NC(=O)c1cccc(OC)c1)C2` (stereo unspecified): -5.08% (inactive); `CC(=O)Oc1ccc(-c2cccc(C(=O)N3CCCCC3)c2)cc1`: 0.56% (inactive).
Consider `O=c1c(/C=N/O)coc2ccc(Cl)cc12`, for which the inhibition was 8.13% (inactive).
In the case of `CCN(CC)c1ccc(/C=N/Nc2nc(C)cc(C)n2)c(O)c1` it was 50.9% (active); in that of `O=C(O)c1cccc2c1C(=O)N(C1CCCC1)C2`, -3.09% (inactive).
In the case of `O=C(Nc1ccccc1)Nc1ccc(C(F)(F)F)cn1` it was -2.42% (inactive); in that of `NC(=O)c1c(Nc2nc3c(F)cccc3s2)sc2c1CCCC2`, 49.1% (active); in that of `O=C(c1ccccc1F)N1CCN(S(=O)(=O)c2ccc(Br)cc2)CC1`, 1.79% (inactive).
Next, `Cc1c(C)c2ccc(OCC(=O)N3CCC(C(=O)O)CC3)c(C)c2oc1=O`: 3.02% (inactive); `CCCC(C)NC(=O)C1CCN(C(=O)C2CC(=O)N(c3ccc(C)cc3)C2)CC1` (stereo unspecified): -1.18% (inactive); `CC(C)OCCCNC(=O)CN1C(=O)/C(=C/c2ccccc2F)Oc2ccccc21`: -19.2% (inactive).
For `O=C(NNC(=O)c1ccc(Cl)cc1Cl)c1cccs1`, the inhibition is -2.06% (inactive).
In the case of `CC(C)(C)C(=O)NNC(=O)c1ccc(Oc2cc(Cl)cc(Cl)c2)o1` it was 7.33% (inactive).
In the case of `CCOc1ccccc1NC(=O)c1cccnc1` it was -12.7% (inactive); in that of `CC(C)CCNC(=O)c1ccc2c(Cl)c3c(nc2c1)CCC3`, -8.56% (inactive); in that of `O=C(Nc1ccc(C(=O)N2CCOCC2)cc1)Nc1cccc(C(F)(F)F)c1`, -2.75% (inactive).
Regarding `Cc1ccc(NNC(=O)c2c(F)cccc2Cl)cc1Cl`, the inhibition was 5.54% (inactive).
For the compound `Cc1cccc(-n2c(N)c(C(=O)N3CCN(C)CC3)sc2=S)c1`, the inhibition is 13.6% (inactive).
Next, `COC(=O)c1c(NC(=O)CCN2CCOCC2)sc2c1CCCC2`: -1.78% (inactive).
In the case of `CCOc1ccc(-n2c(O)c(/C=N/Nc3nnc(C)c(=O)[nH]3)c3ccccc3c2=O)cc1` it was 34% (active).
In the case of `CC1Cc2cc(/C(O)=C3\C(=O)C(=O)N(Cc4cccnc4)C3c3ccccc3F)ccc2O1` (stereo unspecified) it was 7.22% (inactive); in that of `COc1ccc(C(C)C)cc1S(=O)(=O)Nc1ncn[nH]1`, 8.59% (inactive).
For `N#Cc1ccc(C(c2ccc(C#N)cc2)n2cncn2)cc1`, the inhibition is 51.3% (active).
Next, `O=C(CSc1nc2cccnc2n1Cc1ccccc1)N1CCc2ccccc21`: -2.92% (inactive).
Next, `CC(=O)N1CCN(CC(c2ccccc2)c2ccccc2)CC1`: -8.35% (inactive); `Nc1ccc(C(=O)Nc2ccccc2N)cc1`: -8.23% (inactive); `Cc1cc(/C=N/Nc2ccc([N+](=O)[O-])cn2)c(C)n1-c1cccc(C(=O)O)c1`: 50.7% (active).
Next, `CCN1CCN(c2cc3nc(C)n(Cc4ccccc4)c(=O)c3cc2NC(=O)c2ccccc2F)CC1`: -2.2% (inactive).
On to `Cc1c(/C=N\NC(=O)c2cc3ccccc3o2)c2ccccc2n1C`, for which the inhibition is 0.69% (inactive).
Next, `CCC(C)(C)NC(=O)C(c1ccc(O)cc1)N(Cc1ccco1)C(=O)CCC(=O)Nc1ccccn1` (stereo unspecified): -14.9% (inactive); `O=C(c1cccc(-n2cccc2)c1)N1CCN(S(=O)(=O)c2ccc(F)cc2)CC1`: 14.4% (inactive).
In the case of `Cc1ccc(NNC(=O)c2cccs2)cc1Cl` it was 28.9% (active); in that of `CSc1nc2ccccc2c(=O)n1Cc1ccc(F)cc1`, 4.37% (inactive); in that of `CC1(C)CC(=O)C=C(Nc2ccccc2)C1`, -2.72% (inactive).
In the case of `Cc1cc(=O)oc2c(C)c(OC(C)C(=O)NC3CCN(Cc4ccccc4)CC3)ccc12` (stereo unspecified) it was -1.22% (inactive).
On to `CCOc1cccc(/C=N/NC(=S)NCCN2CCOCC2)c1O`, for which the inhibition is 37.6% (active).
In the case of `COc1ccc(C(C(=O)NC(C)(C)C)N(Cc2ccc(F)cc2)C(=O)CCC(=O)Nc2cc(C)on2)cc1` (stereo unspecified) it was -7.57% (inactive).
In the case of `CCOc1ccc(/C=N/Nc2nncc(-c3ccccc3)n2)cc1OC` it was 8.38% (inactive).
In the case of `CCCCNC(=O)C1CCC(=O)N1CCc1ccccc1` (stereo unspecified) it was -7.08% (inactive); in that of `O=c1c2ccccc2ncn1/N=C/c1ccccc1`, 1.08% (inactive); in that of `Cc1ccc(NC(=O)c2c(NC(=O)CCC(=O)O)sc3c2CCCCC3)cc1`, 36.1% (active).
In the case of `O=S(=O)(Nc1ccccc1Br)c1cccs1`, the inhibition is -3.63% (inactive).
In the case of `O=C(N/N=C/c1coc2ccccc2c1=O)c1cc2ccccc2o1` it was 36.8% (active).
In the case of `O=[N+]([O-])c1ccc(O)c(/C=N/Nc2ccccc2[N+](=O)[O-])c1` it was -13% (inactive).
In the case of `O=C(CN1C(=O)CSC1=O)N1CCCC(Nc2ccc(F)cc2)C1` (stereo unspecified) it was -12.5% (inactive); in that of `CCC(C)C(=O)Nc1ccccc1N1CCN(c2ccc(F)cc2)CC1` (stereo unspecified), 4% (inactive).
On to `O=C(Nc1ncc([N+](=O)[O-])s1)C1COc2ccccc2O1` (stereo unspecified), for which the inhibition is 12% (inactive).
In the case of `C/C(CC1CC(C)(C)OC1=O)=N/Nc1nc(-c2ccccc2)cs1` (stereo unspecified) it was 6.59% (inactive).
In the case of `O=C(CSc1nc(Nc2ccccc2)nc(N2CCOCC2)n1)Nc1cc(Cl)ccc1O` it was 3.26% (inactive); in that of `CCOc1ccc(S(=O)(=O)NCc2ccc3c(c2)OCO3)cc1C`, -10.2% (inactive).
Consider `Cc1nnc(N/N=C/c2ccccn2)[nH]c1=O`, for which the inhibition is 8.17% (inactive).
As to `CC(=O)c1cccc(NC(=O)C2COc3ccccc3O2)c1` (stereo unspecified), the inhibition is -8.5% (inactive).
Next, `CCn1ccnc1CNC(=O)CC1C(=O)NCCN1CCCc1ccccc1` (stereo unspecified): 7.75% (inactive); `O=C(CN1CCOCC1)Nc1cc(Cl)ccc1Cl`: 1.38% (inactive); `O=C(COc1ccccc1Cl)Nc1ccc(C(=O)c2ccc(C(=O)O)cc2)cc1`: -8.1% (inactive).
